Assay results reported in PubChem BioAssay (NCI).
About 83,000 compounds went through this panel and 20% of them were active in at least one assay; those are over-represented in the sample as a whole.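 Assay: single dose, 48 h. Readout: percent growth (0 = no net growth; negative = cell death). Active: <10.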 Values without a mark were called inactive. Calls of active or inactive are those of the source.

Each compound was assayed on SF-539 CNS (assay: NCI-60 one-dose screen, 48 h (100 = growth as untreated, 0 = no growth, -100 = all killed)). Conditions: 10 µM unless noted.
`CC(=O)N1N=C(c2ccc(Cl)cc2)CC1c1c(C)nn(-c2ccccc2)c1N(C)Cc1ccccc1` (stereo not given) showed a growth of 93.8%. In the case of `CC1(C)CC2(C)CC(=O)C1C(C(=O)O)C2C(=O)O` (stereo not given), the growth is reported as 108%. `COc1ccc(-c2cnc(SCC(=O)Nc3ccc(-c4nc5ccccc5s4)cc3)n2-c2ccc(OC)cc2)cc1` was tested, and the growth was 102%. In the case of `COc1ccc2c(c1)[n+](=O)c(C(=O)/C=C/c1cc(OC)c(OC)c(OC)c1)c(C)n2[O-]`, the growth is reported as 81.9%. With `Nc1c(C(=O)Nc2cccc(Cl)c2)sc2nc3c(cc12)C(O)CCC3` (stereo not given) the growth was -24.9% (active). Compound `COc1cccc(-c2nc(-c3ccc(N)cc3)co2)c1` has a growth of 110%. Work on `O=C(Nc1ccccc1S)c1ccccc1` yielded a growth of 104%. In the case of `COc1ccc2c(c1)c(CC(=O)[Se]C)c(C)n2C(=O)c1ccc(Cl)cc1`, the growth is reported as -17.4% (active). With `Nc1nc(SCc2cccnc2)c2ncn(C3OC(CO)C(O)C3O)c2n1` (stereo not given) the growth was 95.1%. In the case of `O=C1c2cc3c(cc2-c2c1c1ccc(Cl)cc1c(=O)n2CCCNCCO)OCO3`, the growth is reported as -84.6% (active). `N#Cc1c(NC(=O)c2ccco2)[n+]([O-])c2cc(Cl)c(Cl)cc2[n+]1[O-]` was tested, and the growth was 90.4%. `Cc1[nH]ccc2cc3nc4ccccc4c3cc12` showed a growth of 34%. `C=C1CC[C@@H]2[C@](C)(COC(C)=O)[C@H](OC(C)=O)CC[C@@]2(C)[C@@H]1CC(NCc1ccccc1)C1=CCOC1=O` (stereo not given in full) was tested, and the growth was 79.5%. `COC(=O)c1cc2oc(/C=N\NC(=O)c3cc4oc(C)c(C)c4[nH]3)cc2[nH]1` showed a growth of 101%. Compound `O=C(CSc1nnc(-c2cc(-c3ccccc3)nc3ccccc23)o1)c1ccc(Br)cc1` has a growth of 99.6%. With `O=c1oc2c(cc1-c1ccc([N+](=O)[O-])cc1)C(O)Oc1ccccc1-2` (stereo not given) the growth was 93.8%. Work on `CC(C)Sc1nc(Cl)c(C#N)c(-c2ccc(F)cc2)n1` yielded a growth of 96.5%. `Cc1cc(C)cc(S(=O)(=O)n2ccc(-c3ccc4c(c3)CCC(C)(C)O4)n2)c1` showed a growth of 99.9%. In the case of `CCc1nn2c(-c3ccc(Cl)cc3C)c(-c3cc(OC)c(OC)c(OC)c3)nc2s1`, the growth is reported as 92.6%. For `O=C(Nc1cccc(-n2cc(-c3ccncc3)c(-c3cc(O)cc(Cl)c3)n2)c1)Nc1ccc(Cl)c(Cl)c1`, the growth was -29% (active). Compound `COc1ccccc1-n1c(-c2ccc(O)cc2C)cn2c3c(=O)[nH]c(=O)n(C)c3nc12` has a growth of 88.8%. In the case of `CCCCCN1C(=O)CCC1=O`, the growth is reported as 102%. Work on `O=C1NCCc2c1noc2-c1ccccc1` yielded a growth of 94.7%. `CCOC(=O)c1cc2oc(/C=C/c3cc(=O)c4cc(Cl)ccc4o3)cc2[nH]1` was tested, and the growth was 70%. `COc1cc(/C=C/C(=O)c2c(C)n([O-])c3ccccc3[n+]2=O)cc(OC)c1OC` gave a growth of 75.5%. In the case of `O=C(c1ccccc1)C(CN1CCCCC1)c1ccccc1` (stereo not given), the growth is reported as -15.7% (active). For `c1ccc2c(-c3nc4ccccc4[nH]3)cccc2c1`, the growth was 37.1%. With `COc1cc(/C=C/c2cc(/C=C/c3ccc(O)c(OC)c3)n(C(=O)Cc3ccccc3)n2)ccc1O` the growth was -23.1% (active). `O=C1NC(=O)/C(=C/c2ccc(Cl)cc2Cl)N1` gave a growth of 103%. With `Nc1nc2c(c(=O)[nH]1)C1(C(=O)Nc3ccccc31)c1c(nc(N)[nH]c1=O)N2` the growth was 106%. `COc1ccc(NS(=O)(=O)N2CCCCC2)cc1` was tested, and the growth was 108%. `COc1ccc(-c2cc(-c3cccnc3)nc3sc(C(=O)Nc4ccccc4)c(N)c23)cc1OC` showed a growth of 73.3%. `C/C(=C\CCc1ccoc1)CC/C=C(\C)CCCNc1ccc(F)cc1` was tested, and the growth was 89.6%. `Cc1cc2c(cc1C)[n+](Cc1ccc3ccccc3c1)cn2Cc1ccc2ccccc2c1` was tested, and the growth was -93.2% (active). For `CCN(CC)CCCCCCCNc1c2ccc(Cl)cc2nc2ccc(OC)cc12`, the growth was -71.2% (active). `Cc1cc(C(=O)Nc2ccc3cc(CN4CCOCC4)ccc3n2)c(C)n1-c1ccccc1` was tested, and the growth was 59.1%. In the case of `COc1cc(Cl)cc(-c2nn(-c3cccc(NC(=O)c4cc(C(F)(F)F)cc(C(F)(F)F)c4)c3)cc2-c2ccncc2)c1`, the growth is reported as 80%. For `O=C(NCCNC(=O)Oc1cccc2ccccc12)Oc1cccc2ccccc12`, the growth was 101%. `COC(=O)[C@H](Cc1cn(C)cn1)NC(=O)[C@H](C)NC(=O)Nc1cc(C(F)(F)F)cc(C(F)(F)F)c1` was tested, and the growth was -95.1% [100 µM] (active). Compound `O=C1CNc2cc(Cl)ccc2N1` has a growth of 106%.

The compounds below were run on UACC-257 melanoma in the same assay as above. Conditions: 10 µM unless noted.
`CC(=O)N1N=C(c2ccc(Cl)cc2)CC1c1c(C)nn(-c2ccccc2)c1N(C)Cc1ccccc1` (stereo not given) was tested, and the growth was 50.4%. For `CC1(C)CC2(C)CC(=O)C1C(C(=O)O)C2C(=O)O` (stereo not given), the growth was 107%. In the case of `COc1ccc(-c2cnc(SCC(=O)Nc3ccc(-c4nc5ccccc5s4)cc3)n2-c2ccc(OC)cc2)cc1`, the growth is reported as 116%. Compound `COc1ccc2c(c1)[n+](=O)c(C(=O)/C=C/c1cc(OC)c(OC)c(OC)c1)c(C)n2[O-]` has a growth of 80.5%. `Nc1c(C(=O)Nc2cccc(Cl)c2)sc2nc3c(cc12)C(O)CCC3` (stereo not given) showed a growth of 66.1%. In the case of `COc1cccc(-c2nc(-c3ccc(N)cc3)co2)c1`, the growth is reported as 93.1%. For `O=C(Nc1ccccc1S)c1ccccc1`, the growth was 92.8%. With `COc1ccc2c(c1)c(CC(=O)[Se]C)c(C)n2C(=O)c1ccc(Cl)cc1` the growth was 3.77% (active). Work on `Nc1nc(SCc2cccnc2)c2ncn(C3OC(CO)C(O)C3O)c2n1` (stereo not given) yielded a growth of 92.7%. For `O=C1c2cc3c(cc2-c2c1c1ccc(Cl)cc1c(=O)n2CCCNCCO)OCO3`, the growth was -59% (active). In the case of `N#Cc1c(NC(=O)c2ccco2)[n+]([O-])c2cc(Cl)c(Cl)cc2[n+]1[O-]`, the growth is reported as 99.3%. Compound `Cc1[nH]ccc2cc3nc4ccccc4c3cc12` has a growth of 39.9%. Compound `C=C1CC[C@@H]2[C@](C)(COC(C)=O)[C@H](OC(C)=O)CC[C@@]2(C)[C@@H]1CC(NCc1ccccc1)C1=CCOC1=O` (stereo not given in full) has a growth of 32.8%. Work on `COC(=O)c1cc2oc(/C=N\NC(=O)c3cc4oc(C)c(C)c4[nH]3)cc2[nH]1` yielded a growth of 114%. In the case of `O=C(CSc1nnc(-c2cc(-c3ccccc3)nc3ccccc23)o1)c1ccc(Br)cc1`, the growth is reported as 111%. `O=c1oc2c(cc1-c1ccc([N+](=O)[O-])cc1)C(O)Oc1ccccc1-2` (stereo not given) showed a growth of 89.3%. Work on `CC(C)Sc1nc(Cl)c(C#N)c(-c2ccc(F)cc2)n1` yielded a growth of 118%. Compound `Cc1cc(C)cc(S(=O)(=O)n2ccc(-c3ccc4c(c3)CCC(C)(C)O4)n2)c1` has a growth of 89.6%. For `CCc1nn2c(-c3ccc(Cl)cc3C)c(-c3cc(OC)c(OC)c(OC)c3)nc2s1`, the growth was 103%. For `O=C(Nc1cccc(-n2cc(-c3ccncc3)c(-c3cc(O)cc(Cl)c3)n2)c1)Nc1ccc(Cl)c(Cl)c1`, the growth was -70.7% (active). In the case of `COc1ccccc1-n1c(-c2ccc(O)cc2C)cn2c3c(=O)[nH]c(=O)n(C)c3nc12`, the growth is reported as 82.2%. `CCCCCN1C(=O)CCC1=O` was tested, and the growth was 99.4%. `O=C1NCCc2c1noc2-c1ccccc1` was tested, and the growth was 101%. `CCOC(=O)c1cc2oc(/C=C/c3cc(=O)c4cc(Cl)ccc4o3)cc2[nH]1` gave a growth of 101%. Compound `COc1cc(/C=C/C(=O)c2c(C)n([O-])c3ccccc3[n+]2=O)cc(OC)c1OC` has a growth of 54.4%. Compound `O=C(c1ccccc1)C(CN1CCCCC1)c1ccccc1` (stereo not given) has a growth of 25.6%. `c1ccc2c(-c3nc4ccccc4[nH]3)cccc2c1` showed a growth of 35.7%. For `COc1cc(/C=C/c2cc(/C=C/c3ccc(O)c(OC)c3)n(C(=O)Cc3ccccc3)n2)ccc1O`, the growth was -5.67% (active). Compound `O=C1NC(=O)/C(=C/c2ccc(Cl)cc2Cl)N1` has a growth of 108%. `Nc1nc2c(c(=O)[nH]1)C1(C(=O)Nc3ccccc31)c1c(nc(N)[nH]c1=O)N2` gave a growth of 110%. With `COc1ccc(NS(=O)(=O)N2CCCCC2)cc1` the growth was 102%. Work on `COc1ccc(-c2cc(-c3cccnc3)nc3sc(C(=O)Nc4ccccc4)c(N)c23)cc1OC` yielded a growth of 107%. `C/C(=C\CCc1ccoc1)CC/C=C(\C)CCCNc1ccc(F)cc1` showed a growth of 99.7%. `Cc1cc2c(cc1C)[n+](Cc1ccc3ccccc3c1)cn2Cc1ccc2ccccc2c1` was tested, and the growth was -55.6% (active). For `CCN(CC)CCCCCCCNc1c2ccc(Cl)cc2nc2ccc(OC)cc12`, the growth was -84.3% (active). With `Cc1cc(C(=O)Nc2ccc3cc(CN4CCOCC4)ccc3n2)c(C)n1-c1ccccc1` the growth was -12.7% (active). Compound `COc1cc(Cl)cc(-c2nn(-c3cccc(NC(=O)c4cc(C(F)(F)F)cc(C(F)(F)F)c4)c3)cc2-c2ccncc2)c1` has a growth of 79.3%. Compound `O=C(NCCNC(=O)Oc1cccc2ccccc12)Oc1cccc2ccccc12` has a growth of 88.3%. With `COC(=O)[C@H](Cc1cn(C)cn1)NC(=O)[C@H](C)NC(=O)Nc1cc(C(F)(F)F)cc(C(F)(F)F)c1` the growth was -92.9% [100 µM] (active). Work on `O=C1CNc2cc(Cl)ccc2N1` yielded a growth of 113%.
